Where “and” joins values, the source holds several entries; their conditions need not be identical. Equal values may be shown once. Inconclusive results are not listed. A call without a number means that no potency is given here. Some structures have more than one record in an assay (separate samples or runs), and their calls can disagree. Calls of active or inactive are those of the source. Unless noted, calls come from the whole dose curve; as a rule, active = well fitted curve in the direction sought with a large enough effect in the repeat runs; inconclusive = weak or mixed curves; inactive = no such curve, though single readings can be large; an effect the other way counts as inactive or inconclusive.
Tests used:
[1] = target: Thyrotropin receptor (Homo sapiens) (UniProt P16473); test: qHTS assay to identify small molecule antagonists of the thyroid stimulating hormone receptor (TSHR) signaling pathway (AID 1259385; calls by dose curve; note: nearly all actives have a fitted effect of over 20% in size)
Outline: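 TSHR-HEK293 cells (800/well) plated 18 h, then compounds with Ro20-1724 and TSH at 1.5 ng/mL final, 30 min at room temperature. cAMP quantified by HTRF (cAMP-d2/anti-cAMP-cryptate, 1 h); 15 concentrations in triplicate.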

[2] = qHTS assay to identify small molecule agonists of the estrogen receptor alpha (ER-alpha) signaling pathway in the presence of an antagonist - cell viability counter screen (AID 1259386);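 note: cells exposed to compounds for 22 h at 37 °C before the viability read; nearly all actives have a fitted effect of over 30% in size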; note: potency is the fitted concentration of half-maximal effect
Outline: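 The test measures whether compounds kill ER-alpha reporter cells (VM7Luc4E2) under antagonist co-treatment (ICI-182,780, 10.0nM). Fluorescence from CellTiter-Fluor is read after a 22hr exposure.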

[3] = target: Progesterone receptor (Homo sapiens) (UniProt P06401); test: qHTS assay to identify small molecule agonists of the progesterone receptor (PR) signaling pathway (AID 1346784; calls by dose curve; note: nearly all actives have a fitted effect of over 30% in size)
Outline: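 Seed PR-UAS-bla HEK 293T cells (2% charcoal-stripped FBS), incubate 6 hr at 37C; add compounds in DMSO, 16 hr at 37C; add LiveBLAzer B/G substrate, 2 hr RT; read fluorescence intensity.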

[4] = target: Progesterone receptor (Homo sapiens) (UniProt P06401); test: qHTS assay to identify small molecule antagonists of the progesterone receptor (PR) signaling pathway (AID 1346795; active = well fitted inhibition curve with a large enough effect in the signal ratio in the repeat runs, not every such curve was filed as active; the % refers to the signal ratio; note: potency is the fitted concentration of half-maximal effect)
Outline: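 Screening used a GripTite HEK293T line with PR-responsive UAS-beta-lactamase. Cells were challenged with compound in the presence of 1 nM R5020 final for 16 hr at 37C; B/G FRET substrate, 2 hr room temperature, fluorescence.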

[5] = qHTS assay to identify small molecule antagonists of the progesterone receptor (PR) signaling pathway - cell viability counter screen (AID 1346798); note: series mostly up to about 92 µM; nearly all actives have a fitted effect of over 50% in size
Outline: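 Measures cytotoxicity in parallel with the PR antagonist reporter read: HEK293T PR-UAS-bla cells get compound and R5020 for 16 hr, and remaining viable cells are quantified by CellTiter-Glo luminescence.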

[6] = qHTS assay to identify small molecule agonists of the progesterone receptor (PR) signaling pathway - cell viability counter screen (AID 1346799; calls by dose curve; note: nearly all actives have a fitted effect of over 45% in size)
Outline: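 Using the same plates as the PR reporter screen, HEK293T PR-UAS-bla cells received compounds for 16 hr at 37C and were then lysed with CellTiter-Glo; luminescence was read 30 min later at room temperature.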

[7] = qHTS assay to identify small molecule antagonists of the TGF-beta/Smad signaling pathway - cell viability counter screen (AID 1346824); note: nearly all actives have a fitted effect of over 50% in size
Outline: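 SBE-bla HEK 293T cells, incubated overnight, then compound plus 0.25 ng/mL TGF-beta1 (stock added) for 5 hr at 37 C. Viability was read in the same wells by CellTiter-Glo luminescence after 30 min at room temperature.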

[8] = qHTS assay to identify small molecule agonists of the TGF-beta/Smad signaling pathway - cell viability counter screen (AID 1346829); note: top concentration of the series differs between compounds; nearly all actives have a fitted effect of over 45% in size
Outline: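 Tox21 qHTS format: SBE-bla HEK 293T cells treated with DMSO-dissolved compounds for 5 hr; CellTiter-Glo luminescence after 30 min at room temperature.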

[9] = qHTS assay to identify small molecule agonists of the TGF-beta/Smad signaling pathway (AID 1346859; active = well fitted activation curve with a large enough effect in the signal ratio in the repeat runs, not every such curve was filed as active; the % refers to the signal ratio; note: series mostly up to about 77 µM)
Outline: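 Beta-lactamase reporter activity downstream of Smad binding elements was measured in stably transfected HEK 293T cells; compounds were incubated for 5 hr, substrate for 2 hr at room temperature.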

[10] = target: Thyrotropin-releasing hormone receptor (Homo sapiens) (UniProt P34981); test: qHTS assay to identify small molecule antagonists of the thyrotropin-releasing hormone receptor (TRHR) signaling pathway (AID 1346877; active = well fitted inhibition curve with a large enough effect in the repeat runs, not every such curve was filed as active; note: series mostly up to about 51 µM)
Outline: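 Overnight-plated (18 h, 37 °C) HEK293 cells expressing TRHR were dye-loaded 2 h, treated with compound, then stimulated with TRH at 1 nM final. Fluorescence intensity was captured every second for 3 min.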

Chain of Thyrotropin receptor (Homo sapiens) (P16473 whole entry, looked up): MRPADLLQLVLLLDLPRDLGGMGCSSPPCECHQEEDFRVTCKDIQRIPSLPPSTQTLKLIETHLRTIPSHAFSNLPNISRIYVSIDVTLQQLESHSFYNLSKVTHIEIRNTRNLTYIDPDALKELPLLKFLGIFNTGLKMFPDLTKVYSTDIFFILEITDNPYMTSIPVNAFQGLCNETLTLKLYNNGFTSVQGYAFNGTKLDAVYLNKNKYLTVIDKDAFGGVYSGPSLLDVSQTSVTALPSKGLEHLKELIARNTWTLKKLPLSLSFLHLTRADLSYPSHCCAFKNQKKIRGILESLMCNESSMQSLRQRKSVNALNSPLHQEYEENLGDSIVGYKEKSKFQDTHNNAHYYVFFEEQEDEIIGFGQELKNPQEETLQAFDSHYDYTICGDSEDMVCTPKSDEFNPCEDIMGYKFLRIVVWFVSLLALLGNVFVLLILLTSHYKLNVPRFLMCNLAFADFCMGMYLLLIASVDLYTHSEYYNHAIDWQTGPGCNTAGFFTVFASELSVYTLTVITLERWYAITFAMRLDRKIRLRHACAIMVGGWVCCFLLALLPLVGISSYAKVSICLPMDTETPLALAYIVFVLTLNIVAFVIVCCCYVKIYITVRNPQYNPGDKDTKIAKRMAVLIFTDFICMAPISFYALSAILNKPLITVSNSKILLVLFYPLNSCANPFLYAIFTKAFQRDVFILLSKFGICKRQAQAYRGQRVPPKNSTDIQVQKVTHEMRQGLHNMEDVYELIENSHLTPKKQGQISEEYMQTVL
Chain of Progesterone receptor (Homo sapiens) (P06401 whole entry, looked up): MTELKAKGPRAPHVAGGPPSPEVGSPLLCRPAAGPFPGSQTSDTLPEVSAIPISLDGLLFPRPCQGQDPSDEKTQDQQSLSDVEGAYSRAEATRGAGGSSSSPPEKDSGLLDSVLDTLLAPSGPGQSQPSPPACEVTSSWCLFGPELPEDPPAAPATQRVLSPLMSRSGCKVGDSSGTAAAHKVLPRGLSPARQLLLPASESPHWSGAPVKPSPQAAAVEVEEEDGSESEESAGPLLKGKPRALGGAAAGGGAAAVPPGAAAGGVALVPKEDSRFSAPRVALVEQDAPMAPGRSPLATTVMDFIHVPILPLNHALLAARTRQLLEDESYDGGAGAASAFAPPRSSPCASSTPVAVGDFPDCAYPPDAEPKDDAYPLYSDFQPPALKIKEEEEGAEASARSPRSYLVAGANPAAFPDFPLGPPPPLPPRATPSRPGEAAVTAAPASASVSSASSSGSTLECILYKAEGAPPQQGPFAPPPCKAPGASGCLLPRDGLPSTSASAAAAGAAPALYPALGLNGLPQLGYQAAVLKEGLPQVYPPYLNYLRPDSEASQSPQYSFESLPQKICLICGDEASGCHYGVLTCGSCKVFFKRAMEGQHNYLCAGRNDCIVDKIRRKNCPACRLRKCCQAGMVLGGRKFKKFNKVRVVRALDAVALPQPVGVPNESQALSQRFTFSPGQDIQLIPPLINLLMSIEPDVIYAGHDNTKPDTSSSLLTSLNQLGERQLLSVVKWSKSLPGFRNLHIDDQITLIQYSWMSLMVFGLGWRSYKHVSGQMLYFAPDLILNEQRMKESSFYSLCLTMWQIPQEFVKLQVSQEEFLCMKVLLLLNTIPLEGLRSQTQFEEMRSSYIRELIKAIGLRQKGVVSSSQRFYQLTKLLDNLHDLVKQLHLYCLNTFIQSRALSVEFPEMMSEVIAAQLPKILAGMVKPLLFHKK
Chain of Thyrotropin-releasing hormone receptor (Homo sapiens) (P34981 whole entry, looked up): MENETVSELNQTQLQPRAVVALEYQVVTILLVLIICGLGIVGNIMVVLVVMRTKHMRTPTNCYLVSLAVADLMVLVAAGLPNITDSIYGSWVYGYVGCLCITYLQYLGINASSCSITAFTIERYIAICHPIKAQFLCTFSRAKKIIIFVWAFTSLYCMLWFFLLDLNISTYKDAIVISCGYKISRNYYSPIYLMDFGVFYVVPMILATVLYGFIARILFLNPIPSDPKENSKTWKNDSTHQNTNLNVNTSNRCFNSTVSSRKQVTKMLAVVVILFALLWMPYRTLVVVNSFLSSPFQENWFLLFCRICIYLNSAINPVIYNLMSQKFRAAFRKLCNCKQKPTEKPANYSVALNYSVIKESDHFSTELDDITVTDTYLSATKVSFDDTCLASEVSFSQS

| SMILES | outcome [1] | Potency [2] | Potency [3] | Potency [4] | Potency [5] | Potency [6] | Potency [7] | Potency [8] | outcome [9] | Potency [10] |
| --- | --- | --- | --- | --- | --- | --- | --- | --- | --- | --- |
| ClC1C(Cl)C(Cl)C(Cl)C(Cl)C1Cl (stereo not given) | inactive | inactive | inactive | inactive | inactive | inactive | inactive | inactive | inactive | inactive |
| Oc1cc(Cl)c(Cl)cc1Cl | inactive | inactive | inactive | 60.6 µM (active) and inactive and 54.5 µM (active) | inactive |  | inactive | inactive | inactive | inactive |
| NCc1cccnc1 | inactive | inactive |  | inactive | inactive | inactive | inactive | inactive | inactive | inactive |
| c1cc(OCC2CO2)ccc1Cc1ccc(OCC2CO2)cc1 (stereo not given) | inactive | inactive | inactive |  |  |  | inactive | inactive | inactive | inactive |
| CC1(C)C(C=C(Cl)Cl)C1C(=O)OC(C#N)c1cccc(Oc2ccccc2)c1 (stereo not given) | inactive | inactive | inactive |  |  | inactive | inactive | inactive | inactive | inactive |
| COP(=O)(OC)OC | inactive | inactive |  | inactive | inactive | inactive | inactive | inactive | inactive | inactive |
| CCCCCCCCOC(=O)c1ccccc1C(=O)OCCCCCCCC | inactive | inactive |  | inactive | inactive | inactive | inactive | inactive | inactive | inactive |
| C1=Cc2cccc3cccc1c23 | inactive | inactive |  | inactive | inactive | inactive | inactive | inactive | inactive | inactive |
| COC(=O)c1sccc1S(=O)(=O)NC(=O)Nc1nc(C)nc(OC)n1 | inactive | inactive |  | inactive | inactive | inactive | inactive | inactive | inactive | inactive |
| Oc1cc(Cl)ccc1Cl | inactive | inactive |  | inactive | inactive | inactive | inactive | inactive | inactive | inactive |
| Nc1ccncc1 | inactive | inactive |  | inactive |  | inactive | inactive | inactive | inactive | inactive |
| COc1ccc(C=O)cc1 | inactive | inactive | inactive | inactive |  | inactive | inactive | inactive | inactive | inactive |
| CC(C)NC(C)C | inactive | inactive |  | inactive | inactive | inactive | inactive | inactive | inactive | inactive |
| NNC(=S)NN | inactive | inactive | inactive | 62.8 µM (active) and 54.5 µM (active) |  | inactive | inactive | inactive | inactive | inactive |
| c1ccc(-c2cccc(-c3ccccc3)c2)cc1 | inactive | inactive | inactive |  | inactive | inactive | inactive | inactive | inactive | inactive |
| c1ccc(P(c2ccccc2)c2ccccc2)cc1 | inactive | inactive | inactive |  | inactive | inactive | inactive | inactive | inactive | inactive |
| CCCCN(CCCC)N=O | inactive | inactive | inactive | inactive |  | inactive | inactive | inactive | inactive | inactive |
| O=P(O)(O)CCCl | inactive | inactive |  | inactive | inactive | inactive | inactive | inactive | inactive | inactive |
| CCC(=O)O[C@H]1CC[C@H]2[C@@H]3CCC4=CC(=O)CC[C@]4(C)[C@H]3CC[C@]12C | inactive | inactive |  | 486 nM (active) | inactive |  | inactive | inactive | inactive |  |
| CCOC(=O)C(C)OC(=O)c1cc(Oc2ccc(C(F)(F)F)cc2Cl)ccc1[N+](=O)[O-] (stereo not given) | inactive | inactive | inactive | 30500 nM (active) |  |  | inactive | inactive | inactive | inactive |

| SMILES | outcome [1] | Potency [2] | Potency [3] | Potency [4] | Potency [5] | Potency [6] | Potency [7] | Potency [8] | outcome [9] | Potency [10] |
| --- | --- | --- | --- | --- | --- | --- | --- | --- | --- | --- |
| Nc1ccc(Cl)cc1N | inactive | inactive | inactive |  | inactive | inactive | inactive | inactive |  | inactive |
| CC(C)Oc1cc(-n2nc(C(C)(C)C)oc2=O)c(Cl)cc1Cl | inactive | inactive |  | 24 µM (active) and 24.3 µM (active) | inactive | inactive | inactive | inactive | inactive | inactive |
| CCCCC(CC)COC(=O)c1ccc(C(=O)OCC(CC)CCCC)c(C(=O)OCC(CC)CCCC)c1 (stereo not given) | inactive | inactive |  | inactive | inactive | inactive | inactive | inactive | inactive | inactive |
| CC(C)N(C(=O)SCC(Cl)=C(Cl)Cl)C(C)C | inactive | inactive |  | inactive | inactive | inactive | inactive | inactive | inactive | inactive |
| N#CC(Br)Br | inactive | inactive |  | inactive | inactive | inactive | inactive | inactive | inactive | inactive |
| CCCCNC(=O)n1c(NC(=O)OC)nc2ccccc21 | inactive | inactive | inactive |  |  | inactive | inactive | inactive | inactive | inactive |
| O=C(O)C(F)(F)C(F)(F)C(F)(F)C(F)(F)C(F)(F)C(F)(F)C(F)(F)F | inactive | inactive | inactive | inactive |  |  | inactive | inactive | inactive | inactive |
| O=[N+]([O-])c1ccc(O)c([N+](=O)[O-])c1 | inactive | 30.8 µM (active) and 27.3 µM (active) | inactive | inactive |  |  | inactive | inactive | inactive | inactive |
| C#CCOS(=O)OC1CCCCC1Oc1ccc(C(C)(C)C)cc1 (stereo not given) | inactive | 30.7 µM (active) and 48.6 µM (active) | inactive |  |  |  | inactive | inactive | inactive | inactive |
| CCCCCc1cc(O)cc(O)c1 | inactive | inactive | inactive | 68.9 µM (active) and 21.7 µM (active) |  |  | inactive | inactive | inactive | inactive |
| Cc1ccc2c(c1N)C(=O)c1ccccc1C2=O | inactive | 27 µM (active) and 27.3 µM (active) | inactive |  |  | inactive | inactive | inactive | inactive | inactive |
| CCC(C)(C)c1ccc(O)cc1 | inactive | inactive |  | inactive | inactive | inactive | inactive | inactive | inactive | inactive |
| CCC(C)c1cc([N+](=O)[O-])cc([N+](=O)[O-])c1O (stereo not given) | inactive | inactive and 24.3 µM (active) |  | inactive |  | inactive | inactive | inactive | inactive |  |
| CNC(=O)N(C)c1nnc(C(C)(C)C)s1 | inactive | inactive |  | inactive | inactive | inactive | inactive | inactive | inactive | inactive |
| CCN(N=O)C(N)=O | inactive | inactive |  | inactive | inactive | inactive | inactive | inactive | inactive | inactive |
| Cc1cccc(N)c1N | inactive | inactive | inactive |  | inactive | inactive | inactive | inactive | inactive | inactive |
| c1ccc(NNc2ccccc2)cc1 | inactive | inactive | inactive | inactive |  | inactive | inactive | inactive | inactive | inactive |
| Cc1ccccc1[N+](=O)[O-] | inactive | inactive |  | inactive |  | inactive | inactive | inactive | inactive | inactive |
| O=C(NC(=O)c1c(F)cccc1F)Nc1ccc(Cl)cc1 | inactive | inactive |  | inactive |  | inactive | inactive | inactive | inactive |  |
| Nc1ccc(Cl)c(Cl)c1 | inactive | inactive | inactive |  |  | inactive | inactive | inactive | inactive | inactive |

— PubChem BioAssay (Tox21)
